From paper PMC5540273 (PLoS ONE, 2017)

Legend:
Settings in all cases: concentration: 1 μM,replicates: in singlicate; n = 1
PCTK2 = tested on: T1, PCTK2
T1 construct: gene CDK17

PCTK3 = tested on: T2, PCTK3
T2 construct: gene CDK18

PDGFRA = tested on: PDGFRA
PDGFRB = tested on: PDGFRB
PDPK1 = tested on: PDPK1
PFTAIRE2 = tested on: PFTAIRE2
PFTK1 = tested on: T3, PFTK1
T3 construct: gene CDK14

PHKG1 = tested on: PHKG1
PHKG2 = tested on: PHKG2
PIK3C2B = tested on: PIK3C2B
PIK3C2G = tested on: PIK3C2G
PIK3CA = tested on: PIK3CA
PIK3CB = tested on: PIK3CB
PIK3CD = tested on: PIK3CD
PIK3CG = tested on: PIK3CG
PIK4CB = tested on: T4, PIK4CB
T4 construct: gene PI4KB

PIKFYVE = tested on: PIKFYVE
PIM1 = tested on: PIM1
PIM2 = tested on: PIM2
PIM3 = tested on: PIM3
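Further: KINOMEscan kinase panel screen.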

Structure (SMILES)	%Inh (PCTK2) [%]	%Inh (PCTK3) [%]	%Inh (PDGFRA) [%]	%Inh (PDGFRB) [%]	%Inh (PDPK1) [%]	%Inh (PFTAIRE2) [%]	%Inh (PFTK1) [%]	%Inh (PHKG1) [%]	%Inh (PHKG2) [%]	%Inh (PIK3C2B) [%]	%Inh (PIK3C2G) [%]	%Inh (PIK3CA) [%]	%Inh (PIK3CB) [%]	%Inh (PIK3CD) [%]	%Inh (PIK3CG) [%]	%Inh (PIK4CB) [%]	%Inh (PIKFYVE) [%]	%Inh (PIM1) [%]	%Inh (PIM2) [%]	%Inh (PIM3) [%]
C[C@H]1Oc2cc(cnc2N)-c2c(nn(C)c2C#N)CN(C)C(=O)c2ccc(F)cc21	1	29	0	10	41	10	12	54	100	0	20	0	0	0	0	0	19	21	19	12
CN(C)CCOc1ccc(-c2cc(-c3c[nH]nc3-c3ccccn3)ccn2)cc1 [GW835314]	7	2	29	20	15	19	1	47	0	0	5	0	11	2	0	36	0	13	0	0
NC(=O)c1cc(-c2ccccc2)cc2c(C3CCNCC3)c[nH]c12 [GSK301362]	0	0	0	67	0	21	17	17	0	0	0	0	0	6	2	0	0	17	0	7
Cl.Cl.Nc1nc(-c2ccc3c(N)n[nH]c3c2)cc(N2CCCC(NC(=O)c3ccccc3)C2)n1 (stereo not drawn) [GSK2286775]	21	11	0	21	85	18	18	0	0	14	43	14	0	2	4	27	6	25	0	25
Cc1cc2cn[nH]c2cc1-c1cccc2c(N)c(C(N)=O)nnc12	14	26	34	18	0	29	0	26	0	0	13	0	0	46	0	26	0	0	0	0
O=C(NCCCN1CCOC1=O)c1cnc(NCc2cc(Cl)ccc2Cl)nc1NC1CCCC1	0	13	0	30	28	0	7	0	13	4	8	0	2	0	0	12	36	9	16	10
CCn1c(-c2nonc2N)nc2c(C#CC(C)(C)O)nc(OCCN)cc21.Cl.Cl [GSK902056]	0	0	0	4	0	0	0	0	0	0	0	0	0	5	0	9	19	25	0	11
CC(C)N1C(=O)Cc2cc(Nc3ncc(C(F)(F)F)c(NCc4cccc(S(C)(=O)=O)c4)n3)ccc21	20	7	36	71	0	6	14	0	26	3	28	6	29	0	5	28	27	5	0	9
Cl.Cl.NC[C@H](Cc1ccc(C(F)(F)F)cc1)NC(=O)c1cc(Br)c(-c2ccnc3[nH]ccc23)s1 [GSK1487252]	0	0	28	54	0	5	0	0	0	0	61	0	0	0	0	0	12	35	0	0
COc1ccc(C[C@@H](CN)NC(=O)c2cc(Br)c(-c3ccnc4[nH]ccc34)s2)cc1.Cl.Cl [GSK1389063]	0	0	62	96.3	32	3	16	45	24	0	0	0	52	2	0	19	0	34	0	6
Cl.Oc1cc(-c2nc(-c3ccccc3)[nH]c2-c2ccncc2)ccc1Cl [SB-386023]	0	0	0	11	2	23	0	0	0	7	19	0	14	0	0	14	87	0	3	0
Cc1occc1-c1nc(N)c(OC[C@@H](N)Cc2c[nH]c3ccccc23)cc1-c1cc2c(C)n[nH]c2cn1 [GSK1660450]	0	0	0	49	0	100	45	84	11	0	7	0	0	10	0	0	0	97.3	99.2	97.7
Cc1ccc2c(-c3ccncc3)c(-c3ccc(F)cc3)nn2c1.Cl [GW461484]	0	11	0	8	0	0	0	33	0	0	0	0	25	0	1	0	0	0	0	16
Cc1cc(C(=O)Nc2ccc(Oc3ccc4nc(NC(=O)C5CC5)cn4n3)cc2)nn1-c1ccccc1	17	4	97.7	100	8	0	0	49	0	0	2	0	0	0	0	0	1	2	2	0
CCN(CC)CCOc1ccc(Nc2ncc3cc(-c4c(Cl)cccc4Cl)c(=O)n(C)c3n2)cc1 [SB-601273]	24	0	99.8	100	0	19	0	0	30	85	11	6	30	40	21	5	48	0	0	0
CC(C)Nc1cc(-c2ccc3c(N)n[nH]c3c2)nc(N)n1 [GSK2221681]	0	10	1	5		10	0	11	0	0	0	0	0	0	0	7	0	15	0	0
CCN(CC)CCCCNc1ncc2cc(-c3c(Cl)cccc3Cl)c(NC(=O)NC(C)(C)C)nc2n1	0	0	90.1	100	0	0	0	0	0	27	6	8	91.6	15	2	0	21	0	13	0
C=CC(=O)Nc1cc2c(Nc3ccc(F)c(Cl)c3)ncnc2cc1OCCCN1CCOCC1 [GW781483]	0	0	77	15	0	15	0	0	0	2	0	0	60	0	42	21	20	2	0	0
Cc1ccc(-n2nc(C(C)(C)C)cc2NC(=O)Nc2ccc(OCCN3CCOCC3)c3ccccc23)cc1 [GW839464]	13	2	0	87	0	0	2	0	8	0	0	0	0	0	0	0	0	0	9	0
O=C(NCCNc1ccnc(NCc2ccc(F)cc2)n1)c1cc2ccccc2s1 [GSK1379944]	0	14	0	86	15	7	11	0	0	0	0	0	0	0	0	5	0	0	0	0
CN(C)CC(O)COc1ccc(Nc2nccc(-c3cnn4nc(N5CCOCC5)ccc34)n2)cc1 (stereo not drawn) [GW767488]	91.9	52	56	60	0	16	46	38	81	43	20	33	35	37	63	46	68	15	0	35
Nc1nc(Nc2ccccc2)cc(-c2ccc3c(N)n[nH]c3c2)n1 [GSK2225749]	0	0	4	2		15	9	0	0	2	20	0	0	22	0	15	27	12	0	0
Cl.Cl.NC[C@H](CC1CCCCC1)NC(=O)c1cc(Br)c(-c2ccnc3[nH]ccc23)s1 [GSK1581427]	0	0	22	75	0	63	28	20	19	0	0	0	0	0	0	1	0	1	0	0
CNC(=O)c1ccccc1Sc1ccc2c(/C=C/c3ccccn3)n[nH]c2c1	0	8	99.9	100	0	14	2	16	0	0	0	0	0	11	2	0	43	0	0	6
C[C@@H]1CCN(C(=O)CC#N)C[C@@H]1N(C)c1ncnc2[nH]ccc12	0	8	0		0	0	21	15	13	0	0	0	0	0	0	0	36	0	0	0
C[C@@H](Oc1cc(-c2cnn(C3CCNCC3)c2)cnc1N)c1c(Cl)ccc(F)c1Cl	4	6	23	0	14	1	0	24	7	10	8	14	18	0	9	3	5	0	0	3
Cc1n[nH]c2ccc(-c3cc(OC[C@@H](N)Cc4ccccc4)cnc3-c3ccoc3)cc12.O=C(O)C(F)(F)F.O=C(O)C(F)(F)F [GSK507358]	0	0	0	50	0	0	9	0	0	0	0	0	0	0	0	0	8	29	90	47
